Reference: PubChem BioAssay AID743461 (Broad Institute, 2014)
The list shows a part of the results. A number with no mark means an inactive call.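 How the source made its calls: active means fitted dose curve reaching 40% activity at or below the highest valid dose tested; inconclusive means flat fit between 30% and 70%, or an unusable fit; inactive means the rest.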

Test: COX5a mRNA reduction in C2C12 myotubes – cell-based, RT-qPCR, cherry-picked samples, dose response (AID 743461)
Conditions: C2C12 myotubes PGC-1a adenovirus, at 0.0285 µM

**Q.** For `N#Cc1ccc(-c2ccc(C3[C@@H]4CN(S(=O)(=O)c5ccc(F)cc5)C[C@H]3N4)cc2)cc1` (stereo partly specified), which maximal activity is on record?
**A.** -35.2%
